Screening results (PubChem BioAssay)
ELG1 repair inh = blocks ELG1-dependent DNA repair in HEK293T cells | 330,000 tested, 2.3% active | Potency, µM (highest dose often 46.1 µM), without a hit: top-dose activity change, negative = inhibition, hits mostly inhibitors | AID 504467 | HEK293T ELG1-luciferase reporter, luminescence, 16 h; DNA damage induced by 5-fluorouridine; further: on the % scale 0 is the no-effect control and ±100 the full control effect; nearly all actives have a fitted effect of over 55% in size
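HEK293T cells expressing luciferase-tagged ELG1 (2,000/well) received 5-Fluorouridine plus compound or DMSO for 16 hr at 37 °C. Luciferase was read by ONE-Glo luminescence after 30 min at room temperature.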
FLuc modulator = firefly luciferase modulation, counter-screen for miR-21 project; Potency, µM (highest dose often 57.5 µM), for the others: top-dose activity change, negative = inhibition, hits mostly inhibitors; purified FLuc, Km substrates, luminescence inhibition; AID 588342; 360,000 tested, 6.9% active; P08659;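 further: plate controls were vehicle for no effect and reference inhibitor for full effect; nearly all actives have a fitted effect of over 55% in size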
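Biochemical qHTS of compounds, final roughly 60 µM downward over six points, against 10 nM purified firefly luciferase using Km concentrations of substrates (10 uM D-luciferin, 10 uM ATP) in Tris acetate pH 7.5 buffer; luminescence output.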
ELG1 genotox = induces genotoxicity in HEK293T cells with luciferase-tagged ELG1; HEK293T ELG1-luciferase reporter, luminescence, 16 h; Potency, µM (titrated, usually from 46 µM), inactives show top-dose activity change, positive = activation, actives largely listed as activators; AID 504466; 330,000 tested, 1.3% active; further: % of control where 0% means no effect; nearly all actives have a fitted effect of over 60% in size
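Screening used a luciferase reporter fused to human ELG1 in HEK293T cells. Luminescence was read on a CCD plate imager after 16 hr exposure and 30 min ONE-Glo incubation.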
SMN2 splice up = increases expression of the SMN2 splice variant; HEK293 SMN2-luciferase splicing reporter, luminescence, 30-36 h; Potency, µM (top dose mostly 46.1 µM), inactives show top-dose activity change, positive = activation, usual class: activators; 210,000 tested, 2.8% active; further: % of control where 0% means no effect; nearly all actives have a fitted effect of over 55% in size
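qHTS luciferase splicing reporter: luminescence rises when SMN2 exon 7 is included in transfected HEK293 cells. Compound exposure lasted 30-36 h at 37C, with 4.5 mM final sodium butyrate as control, followed by a ONE-Glo read.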
Rab9 promoter act = activators of Rab9 promoter; Huh7 Rab9 promoter-luciferase reporter, luminescence, 24 h; 320,000 tested, 2.8% active; Potency, µM (titrated, usually from 9.22 µM), for the others: top-dose activation, negative = inhibition, hits mostly activators; further: % of control where 0% means no effect; nearly all actives have a fitted effect of over 60% in size
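Huh7 reporter line, Rab9 promoter upstream of luciferase. Compound exposure 24 h at 37 °C in reduced-serum medium with 10% FBS. Read-out: luminescence.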
NPC1 promoter act = activators of NPC1 promoter. Huh7 NPC1 promoter luciferase reporter, 24 h. Potency, µM (top dose mostly 9.22 µM), without a hit: at the highest dose activation, usual class: activators. 320,000 tested, 2.4% active. AID 485313; further: % of control where 0% means no effect; nearly all actives have a fitted effect of over 60% in size
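Compounds in DMSO were transferred onto Huh7 NPC1-luciferase reporter cells pre-incubated 2 h; after 24 h at 37 °C, Amplite reagent was dispensed and luminescence recorded 10 min later.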
ELG1 FLuc counter = luciferase inhibition in cell-free luciferin readout for ELG1 hits. shares compounds with ELG1 repair inh. cell-free firefly luciferase luminescence counter-screen, ViewLux. Potency, µM (titrated, usually from 46.1 µM), inactives show at the highest dose activity change, negative = inhibition, usual class: inhibitors. 350 tested, 3% active. AID 624247; further: on the % scale 0 is the no-effect control and ±100 the full control effect
ELG1-Luc inh = confirmation of human ELG1-dependent DNA repair inhibitors; AID 624248; 670 tested, 68% active; Potency, µM (doses to about 46.1 µM), for the others: top-dose activity change, negative = inhibition, hits mostly inhibitors; shares compounds with ELG1 repair inh; HEK293T ELG1-luciferase levels, luminescence; cells co-treated with 5-fluorouridine; further: on the % scale 0 is the no-effect control and ±100 the full control effect; nearly all actives have a fitted effect of over 55% in size
ELG1 MMS Luc = inhibits ELG1-dependent repair under MMS stimulation in HEK293T cells; Potency, µM (doses to about 46.1 µM), for the others: top-dose activity change, negative = inhibition, most hits filed as inhibitors; HEK293T luciferase-tagged ELG1 level, MMS stimulated; shares compounds with ELG1 repair inh; 670 tested, 53% active; AID 624249; further: on the % scale 0 is the no-effect control and ±100 the full control effect; nearly all actives have a fitted effect of over 60% in size
ELG1 5FU viab = confirmation of ELG1 repair inhibitors: viability with 5FU; shares compounds with ELG1 repair inh; AID 624250; cell viability with 5-FU, ELG1-dependent repair; 670 tested, under 10 active; Potency, µM (top dose mostly 46.1 µM), inactives show at the highest dose activity change, negative = viability loss, actives largely listed as cytotoxic;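 further: ELG1-luc HEK293T cells cotreated with 5-fluorouridine at 10 µM final; viability measured 16 h after compound addition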
ELG1 MMS viab = confirmation of ELG1 repair inhibitors: viability with MMS; shares compounds with ELG1 repair inh; Potency, µM (top dose mostly 46.1 µM), inactives show at the top dose activity change, negative = viability loss, usual class: cytotoxic; AID 624251; Cell viability with MMS, ELG1-dependent DNA repair; 670 tested, 33% active;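 further: ELG1-luc HEK293T cells co-treated with 10 µM MMS; viability read 16 h after compound addition; on the % scale 0 is the no-effect control and ±100 the full control effect; nearly all actives have a fitted effect of over 60% in size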
ELG1 unstim viab = affects unstimulated cell viability, ELG1 hit counter-screen. Potency, µM (highest dose often 45.9 µM), without a hit: at the top dose activity change, negative = loss of viability, actives largely listed as cytotoxic. 900 tested, 8% active. shares compounds with ELG1 repair inh. cell viability counter-screen, unstimulated, luminescence;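 further: compound exposure lasted 16 hours before reading; on the % scale 0 is the no-effect control and ±100 the full control effect; nearly all actives have a fitted effect of over 55% in size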
FLuc biochem = counter-screen for ELG1 repair inhibitors: firefly luciferase inhibition; 350 tested, 10% active; Potency, µM (top dose mostly 57.5 µM), for the others: at the highest dose activity, negative = inhibition, actives largely listed as inhibitors; purified firefly luciferase, luminescence counter-screen; shares compounds with ELG1 repair inh; AID 624253; further: on the % scale 0 is the no-effect control and ±100 the full control effect
An asterisk follows results filed as active; ? = inconclusive; . = not tested or not shown; [ ] = remark or other dose. The list is not random: actives were taken first. Their share in the collection is about 9.3%. The call rests on the fitted dose curve; in most records, active means well fitted curve in the direction sought with a large enough effect; inconclusive means small, poorly fitted or top-dose-only effect, or another doubt; inactive means no such curve, though single readings can be large; an effect the other way counts as inactive or inconclusive. Potency means the concentration at half of the fitted maximal effect.

SMILES | ELG1 repair inh | FLuc modulator | ELG1 genotox | SMN2 splice up | Rab9 promoter act | NPC1 promoter act | ELG1-Luc inh | ELG1 MMS Luc | ELG1 5FU viab | ELG1 MMS viab | ELG1 unstim viab | others
COc1ccc2c(c1)c(CC(=O)Nc1cccc(S(N)(=O)=O)c1)c(C)n2C(=O)c1ccc(Cl)cc1 | 18µM* | 0% | -17% | . | 0% | 1% | 14µM* | 18µM* | ? | ? | ? | ELG1 FLuc counter=-5%;FLuc biochem=4%
O=C(NNC(=O)C1CCN(S(=O)(=O)c2ccccc2C(F)(F)F)CC1)c1ccccc1O | ? | -1% | 1% | . | -8% | -1% | . | . | . | . | .
O=C(O)c1ccc(/C=C2\SC(=S)N(Nc3ccccc3)C2=O)cc1 | 10% | ? | 9% | . | 1% | -3% | . | . | . | . | .
Cc1sc2ncnc(N3CCC(C(=O)Nc4ccc(S(N)(=O)=O)cc4)CC3)c2c1C | 4.1µM* | -2% | -7% | . | -1% | -3% | 7.1µM* | 20µM* | ? | 8% | ?
CCc1c(C)nc2cc(-c3cc(OC)cc(OC)c3)nn2c1N1CCN(CCN2CCOCC2)CC1 | 2.6µM* | -10% | -6% | 9% | -1% | -8% | 4.4µM* | ? | ? | 9% | -6%
Cc1ccc(S(=O)(=O)NC(=O)Nc2ncc3c(n2)CC(c2ccco2)CC3=O)cc1 (stereo unspecified) | 5% | 0% | 1% | 11% | 0% | 5% | . | . | . | . | .
Cc1cc(C(=O)COc2ccccc2C(N)=O)c(C)n1CC1CCCO1 (stereo unspecified) | ? | ? | -6% | -93% | -9% | -26% | ? | 1µM* | -2% | 1.3µM* | ?
O=C(CNS(=O)(=O)c1ccccc1)N/N=C/c1ccc(O)cc1 | 7% | -3% | -1% | 5% | -4% | -2% | . | . | . | . | .
Cn1c2ccccc2c(=O)c2cc(NCCCN3CCOCC3)ccc21 | ? | . | ? | . | . | . | . | . | . | . | -4%
COc1ccc(CC(=O)OCC(=O)Nc2ncc(Cl)cc2Cl)cc1 | 3% | 4% | 3% | 5% | 0% | 0% | . | . | . | . | .
CCOc1ccc(CC(=O)Nc2ccc(NC(=O)c3ccco3)cc2)cc1OCC | 2.3µM* | -1% | 4% | -61% | 1% | -4% | ? | 0.063µM* | 12% | 0.07µM* | 8%
COc1ccc(-c2coc3cc(O)cc(O)c3c2=O)cc1 | ? | 6µM* | 23µM* | 18µM* | 2.8µM* | 2.2µM* | . | . | . | . | -2%
COc1ccc(-c2cc3cc4c(cc3cn2)OCO4)cc1 | ? | . | 0.73µM* | . | . | . | . | . | . | . | ? | ELG1 FLuc counter=-2%;FLuc biochem=0.41µM*
CCOc1ccc(NC(=O)c2ccccc2NS(=O)(=O)c2ccc(F)cc2)c([N+](=O)[O-])c1 | -29% | -20% | -7% | -3%[1.84 µM] | -1% | -3% | . | . | . | . | .
O=C(CCS(=O)(=O)Cc1ccc(Cl)cc1)NCCCN1CCN(c2ccccc2F)CC1 | ? | 6% | -7% | -65% | -9% | 0% | . | . | . | . | .
Cc1cc(C(=O)COC(=O)c2cnccn2)c(C)n1-c1ccc(Br)cc1 | 7% | . | -2% | . | . | . | . | . | . | . | .
CCCC(=O)Oc1ccc2[nH]c(C(=O)c3cc4ccccc4[nH]3)cc2c1 | . | . | . | . | . | . | . | . | . | . | 3%
CCOCCOC(=O)c1[nH]c2c(c1C)C(=O)CC(c1cc(OC)c(OC)c(OC)c1)C2 (stereo unspecified) | 4.1µM* | 3% | -6% | . | -19% | -13% | 10µM* | 6.3µM* | -5% | ? | ?
O=C1NC[C@@H](c2ccccc2)OC(=O)[C@H](Cc2ccc(F)cc2)C/C=C\C[C@@H]1CC(=O)N(CCO)Cc1ccccc1 | -18% | . | -7% | . | . | . | . | . | . | . | .
CCOC(=O)Nc1cccc(Nc2ccccc2)c1 | 17% | ? | ? | 0% | -2% | 2% | . | . | . | . | .
C=C1CCN([C@H](C(=O)NCc2ccccc2)C(C)C)S(=O)(=O)c2ccccc21 | 1% | 1% | -3% | . | -1% | -1% | . | . | . | . | .
COc1cc(OC)cc(C(=O)Nc2nnc(-c3cccnc3)o2)c1 | ? | -13% | -4% | 12% | -9% | -4% | . | . | . | . | .
c1ccc(-n2c(-c3cccs3)nc3nc4ccccc4nc32)cc1 | ? | 1% | -11% | -19% | -2% | -1% | . | . | . | . | .
Cc1cc(C(=O)COC(=O)C2=COCCO2)c(C)n1-c1ccccc1 | ? | . | 0.26µM* | . | . | . | . | . | . | . | ? | ELG1 FLuc counter=11µM*;FLuc biochem=0.092µM*
CC(C)COc1ccc(C(=O)NCC2OCCc3ccccc32)cc1 (stereo unspecified) | . | ? | . | -10% | . | . | . | . | . | . | .
